Data from PubChem BioAssay (Tox21).
Values joined by “and” are separate entries in the source; they are usually repeats but may differ in a detail not shown here. Equal entries are not always repeated. Inconclusive results are not listed. A structure can be active in one record and inactive in another. Active and inactive are the calls of the source. Unless noted, calls come from the whole dose curve; as a rule, active = well fitted curve in the direction sought with a large enough effect in the repeat runs; inconclusive = weak or mixed curves; inactive = no such curve, though single readings can be large; an effect the other way counts as inactive or inconclusive.

Assays:
[1] = A CellTox Green Cytotoxicity Assay to monitor cytotoxicity in HEK293 cells - 32 hour (AID 1224881); note: nearly all actives have a fitted effect of over 40% in size; note: potency is the fitted concentration of half-maximal effect
In short: (§1)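 Cytotoxicity was tracked continuously in HEK293 cells by a DNA-binding dye excluded from viable cells. Compounds were transferred in DMSO 5 h after seeding; fluorescence was recorded at intervals up to 40 h.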

[2] = A CellTox Green Cytotoxicity Assay to monitor cytotoxicity in HepG2 cells - 32 hour (AID 1224883); note: nearly all actives have a fitted effect of over 50% in size; note: potency is the fitted concentration of half-maximal effect
In short: (§2)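 Real-time, homogeneous cytotoxicity readout: dead-cell DNA staining by CellTox Green in HepG2 monolayers, fluorescence measured at timed intervals up to 40 h of continuous compound exposure.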

[3] = A CellTox Green Cytotoxicity Assay to monitor cytotoxicity in HEK293 cells - 8 hour (AID 1224884); note: nearly all actives have a fitted effect of over 35% in size; note: potency is the fitted concentration of half-maximal effect
In short: as §1

[4] = qHTS RealTime-Glo MT Cell Viability Assay in HepG2 cells - 16 hour (AID 1224885); note: nearly all actives have a fitted effect of over 50% in size; note: potency is the fitted concentration of half-maximal effect
In short: (§3)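 Compound treatment began 5 h after plating HepG2 cells (600/well) with NanoLuc luciferase and prosubstrate. Plates stayed at 37 C for 40 h; luminescence was captured at six time points, 0 h through 40 h.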

[5] = qHTS RealTime-Glo MT Cell Viability Assay in HEK293 cells - 24 hour (AID 1224886); note: top concentration of the series differs between compounds; nearly all actives have a fitted effect of over 50% in size
In short: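 Quantitative high-throughput screen of the Tox21 10K library in HEK293: cells and RealTime-Glo reagents plated together, compound added at 5 h, luminescence monitored through 40 h at 37 C.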

[6] = qHTS RealTime-Glo MT Cell Viability Assay in HEK293 cells - 8 hour (AID 1224887); note: top concentration of the series differs between compounds; nearly all actives have a fitted effect of over 50% in size
In short: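 Nonlytic bioluminescent viability monitoring. HEK293 at 600 cells/well with reagent; 5 h settle; compound transfer by pintool; plates held at 37 C and read at set time points.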

[7] = A CellTox Green Cytotoxicity Assay to monitor cytotoxicity in HEK293 cells - 16 hour (AID 1224888); note: nearly all actives have a fitted effect of over 35% in size; note: potency is the fitted concentration of half-maximal effect
In short: as §1

[8] = qHTS RealTime-Glo MT Cell Viability Assay in HepG2 cells - 0 hour (AID 1224889); note: nearly all actives have a fitted effect of over 50% in size
In short: as §3

[9] = A CellTox Green Cytotoxicity Assay to monitor cytotoxicity in HepG2 cells - 8 hour (AID 1224890); note: nearly all actives have a fitted effect of over 45% in size; note: potency is the fitted concentration of half-maximal effect
In short: as §2

[10] = qHTS assay to identify small molecule antagonists of the estrogen receptor alpha (ER-alpha) signaling pathway using the BG1 cell line in the presence of 0.1 nM 17-beta-estradiol - cell viability counter screen (AID 1259241); note: nearly all actives have a fitted effect of over 40% in size; note: potency is the fitted concentration of half-maximal effect
In short: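 Following 5 days in phenol red-free medium with charcoal-stripped serum, VM7Luc4E2 cells received test compounds alongside 0.1 nM 17beta-estradiol (final) at 37C for 22 hr. Live cells were then quantified via protease-substrate fluorescence.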

[11] = qHTS assay to identify small molecule antagonists of the androgen receptor (AR) signaling pathway using the MDA cell line in the presence of 0.5 nM R1881 - cell viability counter screen (AID 1259242); note: nearly all actives have a fitted effect of over 45% in size; note: potency is the fitted concentration of half-maximal effect
In short: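 Cytotoxicity toward MDA-kb2 cells is measured by CellTiter-Fluor live-cell protease fluorescence after 16 hr compound exposure at 37C in the presence of 0.5 nM R1881 stimulator.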

[12] = qHTS assay to identify small molecule HDAC inhibitors - cell viability counter screen (AID 1259365); note: nearly all actives have a fitted effect of over 50% in size; note: potency is the fitted concentration of half-maximal effect
In short: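 HCT-116 wild-type, overnight attachment; 2hr drug exposure, 37C; CellTiter-Glo luminescent ATP readout after 30min RT.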

[13] = qHTS assay to identify small molecule agonists of the sonic hedgehog signaling (Shh) pathway - cell viability counter screen (AID 1259366); note: nearly all actives have a fitted effect of over 50% in size; note: potency is the fitted concentration of half-maximal effect
In short: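 Compounds in DMSO were pin-transferred onto 3T3 Gli1-Luc cells that had settled 4hr; plates then stood 24hr at 37C and 5% CO2. One hour before the end, CellTiter-Fluor was added and fluorescence recorded.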

[14] = qHTS assay to identify small molecule antagonists of the sonic hedgehog signaling (Shh) pathway - cell viability counter screen (AID 1259367); note: nearly all actives have a fitted effect of over 55% in size; note: potency is the fitted concentration of half-maximal effect
In short: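 NIH/3T3-derived Gli1-Luc reporter cells (2,000 per well) rested 4 hr at 37 C, then received DMSO compounds plus conditioned medium. After 23 hr of treatment, CellTiter-Fluor was added for 1 hr at 37C and fluorescence read.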

[15] = qHTS assay to identify small molecule agonists of the sonic hedgehog signaling (Shh) pathway (AID 1259368; calls by dose curve;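 note: NIH/3T3-derived 3T3Gli1-Luc cells carrying a stable Gli1-driven firefly luciferase reporter; series mostly up to about 92 µM; nearly all actives have a fitted effect of over 15% in size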)
In short: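 Steps: seed 3T3 Gli1-Luc cells, incubate 4 hr at 37 C, pin-transfer compounds in DMSO alongside a positive control, incubate 24 hr, add luciferase detection reagent, wait 30 min at room temperature, read luminescence.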

[16] = qHTS assay to identify small molecule HDAC inhibitors (AID 1259364); note: nearly all actives have a fitted effect of over 45% in size; note: potency is the fitted concentration of half-maximal effect
In short: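 Homogeneous cell-based luminescent assay of endogenous class I/II HDAC activity; HCT-116 cells, 2 h compound exposure, 30 min HDAC-Glo development at RT.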

[17] = target: Estrogen receptor (Homo sapiens) (UniProt P03372); test: qHTS assay to identify small molecule antagonists of the estrogen receptor alpha (ER-alpha) signaling pathway using the BG1 cell line in the presence of 0.1 nM 17-beta-estradiol (AID 1259244); note: nearly all actives have a fitted effect of over 50% in size
Chain of Estrogen receptor (Homo sapiens) (P03372 whole entry, looked up): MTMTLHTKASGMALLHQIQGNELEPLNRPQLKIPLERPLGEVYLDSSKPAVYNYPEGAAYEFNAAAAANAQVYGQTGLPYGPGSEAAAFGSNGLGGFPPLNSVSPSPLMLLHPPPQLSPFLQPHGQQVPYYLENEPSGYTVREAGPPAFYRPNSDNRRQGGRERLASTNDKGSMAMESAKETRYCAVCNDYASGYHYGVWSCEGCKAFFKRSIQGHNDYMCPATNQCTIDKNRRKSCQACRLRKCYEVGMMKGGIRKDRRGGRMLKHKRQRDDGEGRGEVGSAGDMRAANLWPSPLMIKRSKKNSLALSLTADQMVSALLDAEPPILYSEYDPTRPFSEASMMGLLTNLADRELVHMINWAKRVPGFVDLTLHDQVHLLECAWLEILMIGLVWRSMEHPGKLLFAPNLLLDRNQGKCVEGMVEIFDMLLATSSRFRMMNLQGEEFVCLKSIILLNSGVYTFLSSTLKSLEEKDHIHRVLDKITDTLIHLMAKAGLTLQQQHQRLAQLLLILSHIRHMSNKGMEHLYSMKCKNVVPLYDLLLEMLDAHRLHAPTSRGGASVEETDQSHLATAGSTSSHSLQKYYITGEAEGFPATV
In short: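 After 5 days in hormone-depleted medium (charcoal-stripped serum, no phenol red), VM7Luc4E2 cells were seeded, incubated 24 h, then co-treated with compound and 0.1 nM (final) estradiol for 22 h before luminescence detection.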

[18] = A CellTox Green Cytotoxicity Assay to monitor cytotoxicity in HepG2 cells - 0 hour (AID 1224882); note: nearly all actives have a fitted effect of over 35% in size
In short: as §2

[19] = qHTS assay to identify small molecule phospholipidosis (PLD) inducers (AID 1259344; active = well fitted curve in the direction sought with a large enough effect; an effect the other way counts as inactive or inconclusive)
In short: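 HepG2 cells on collagen I, attached 4 h at 37 C, were co-treated with compound and LipidTOX Red dye for 24 h at 37 C, then fixed with paraformaldehyde plus Hoechst 33342 and imaged by high-content microscopy for phospholipid accumulation.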

Measured: Potency

O=C(O)c1cc(Cl)ccc1Cl
inactive: [1] | [2] | [3] | [4] | [5] | [6] | [7] | [8] | [9] | [10] | [11] | [12] | [13] | [14] | [15]

O=S(=O)(c1ccccc1)c1ccccc1
inactive: [1] | [2] | [3] | [4] | [5] | [6] | [7] | [8] | [9] | [10] | [11] | [16] | [12] | [13] | [15]

O=C(NC(=O)c1cc(F)c(F)cc1Cl)Nc1cc(F)ccc1N1CCC(C(=O)O)CC1
inactive: [1] | [2] | [3] | [4] | [5] | [6] | [7] | [8] | [10] | [11] | [17] | [16] | [12] | [13] | [14] | [15]

CCCC[N+](CCCC)(CCCC)CCCC
inactive: [1] | [2] | [3] | [4] | [6] | [7] | [8] | [9] | [10] | [11] | [17] | [12] | [13] | [15]

OCC1CO1 (stereo not given)
44.4 µM (active) and inactive: [3]
inactive: [1] | [4] | [5] | [7] | [8] | [10] | [11] | [17] | [12] | [13] | [15]

Clc1ccc(Cl)c(Cl)c1
inactive: [1] | [2] | [3] | [4] | [5] | [6] | [7] | [8] | [9] | [10] | [11] | [16] | [12] | [13] | [14] | [15]

O=C(O)C(F)(F)C(F)(F)C(F)(F)C(F)(F)C(F)(F)C(F)(F)C(F)(F)C(F)(F)F
inactive: [1] | [2] | [3] | [5] | [6] | [7] | [9] | [10] | [11] | [17] | [16] | [12] | [13] | [14] | [15]

Cc1ccccc1
inactive: [1] | [2] | [3] | [4] | [5] | [6] | [7] | [8] | [9] | [10] | [11] | [16] | [12] | [13] | [14] | [15]

CC(C)CCON=O
inactive: [18] | [2] | [3] | [4] | [5] | [6] | [8] | [9] | [10] | [11] | [19] | [16] | [12] | [13] | [14] | [15]

C=CCN1C[C@H](C)N([C@H](c2ccc(C(=O)N(CC)CC)cc2)c2cccc(OC)c2)C[C@H]1C
inactive: [18] | [3] | [4] | [6] | [7] | [8] | [9] | [10] | [11] | [17] | [19] | [16] | [12] | [13] | [14] | [15]

Nc1cccc2ccccc12
inactive: [1] | [2] | [3] | [4] | [5] | [7] | [8] | [9] | [10] | [11] | [16] | [12] | [13] | [14] | [15]

O=C(O)c1cc(I)cc(I)c1I
inactive: [1] | [2] | [3] | [4] | [5] | [6] | [7] | [8] | [9] | [10] | [11] | [17] | [16] | [12] | [13] | [14] | [15]

[Cl-].[Cl-].[Hg+2]
inactive: [19] | [15]
inactive and 15.5 µM (active): [3]
active: [1] 21.8 µM and 6.92 µM | [2] 24.4 µM and 3.09 µM | [4] 48.8 µM and 3.89 µM | [7] 38.7 µM and 11 µM | [9] 48.8 µM and 4.9 µM | [10] 27.2 µM and 21.7 µM | [11] 6.86 µM | [16] 54.2 µM and 34.4 µM | [12] 68.2 µM | [13] 682 nM and 2.17 µM | [14] 964 nM and 1.93 µM

CCC(C)(C)O
inactive: [1] | [2] | [3] | [4] | [5] | [6] | [7] | [8] | [9] | [10] | [11] | [17] | [16] | [12] | [13] | [14] | [15]

COc1cc(CC(C)N)c(OC)cc1Br (stereo not given)
inactive: [1] | [3] | [4] | [5] | [6] | [7] | [8] | [9] | [10] | [11] | [17] | [16] | [12] | [13] | [14] | [15]
